Results on 14 molecules are retold here after PubChem BioAssay.

Molecules are shown by their SMILES. Calls of active or inactive are those of the source. Unless noted, how the calls were made is not given here.

The nature of assay [1]: kinase inhibitors against Plasmodium liver-stage infection, cell-based, known kinase inhibitor set, luminescence, hepatoma host viability (AID 624392).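 Further: infected cells incubated roughly two days before readout.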 Conditions: Plasmodium liver stage in hepatoma cells, luciferase luminescence, concentration not given here; liver cell % of control: measured here: host liver cell viability; parasite % of control: stronger effect = lower value.
Assay [2] in a line: modulators of glucocorticoid suppression of NF-kB, cell-based, luciferase, IL-1B stimulus, dexamethasone (AID 624486).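 On percent of negative control (+Dex): 100% = mean signal of vehicle control wells on the plate.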 Conditions: NF-kB luciferase reporter, IL-1B + dexamethasone, luminescence; percent of negative control (+Dex): actives lie on both sides, concentration not given here; z-score: measured here: IL-1B alone, no Dex. (In a reporter assay the amount or activity of a reporter protein is the signal.)

Assay [3] can be described thus: kinase inhibitors altering Pseudomonas killing of worms, whole organism (AID 651566).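 Further: tested at 14 µM; sign flipped so higher z means a lower ratio.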 The settings on record: C. elegans killed by P. aeruginosa, survival ratio.
Assay [4] in a line: activators of macrophage pro-inflammatory response, cell-based, murine, luminescence (AID 652131). The settings on record: murine macrophage pro-inflammatory reporter, stronger effect = higher value.
Assay [5] has as its target Cellular tumor antigen p53 (Homo sapiens) (UniProt P04637). The experiment in a line: kinase inhibitors altering GFP-p53 stability in HPV16-positive cells, imaging, known kinase inhibitor set, EGFP/DsRed ratio (AID 1053116).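 Further: cells exposed to compounds for 24 h at 37 °C before reading.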 Conditions: stronger effect = higher value; EGFP object count: measured here: GFP-p53 positive objects count.
Assay [6] can be described thus: IRF3 reporter activation in THP-1 macrophages, cell-based, PMA-stimulated THP-1, luminescence (AID 1053176). Conditions: PMA-differentiated THP-1, IRF3 reporter luminescence; stronger effect = higher value.
The nature of assay [7]: survival rescue of mitochondrial mutant cells in low glucose, primary screen, MELAS cybrids, Rieske KO mouse fibroblasts, CellTiter-Glo (AID 1508586;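 active means mean z-score across replicates of 1.96 or higher in either the MELAS or the Rieske mutant cell line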;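 further: z relative to plate mean and SD of compound and empty wells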).
[8] abbreviates: MELAS cybrid survival, CellTiter-Glo 48 h, stronger effect = higher value.
Where [9] appears, read: Rieske KO mouse fibroblast survival, CellTiter-Glo 72 h.

Chain of Cellular tumor antigen p53 (Homo sapiens) (P04637 whole entry, looked up): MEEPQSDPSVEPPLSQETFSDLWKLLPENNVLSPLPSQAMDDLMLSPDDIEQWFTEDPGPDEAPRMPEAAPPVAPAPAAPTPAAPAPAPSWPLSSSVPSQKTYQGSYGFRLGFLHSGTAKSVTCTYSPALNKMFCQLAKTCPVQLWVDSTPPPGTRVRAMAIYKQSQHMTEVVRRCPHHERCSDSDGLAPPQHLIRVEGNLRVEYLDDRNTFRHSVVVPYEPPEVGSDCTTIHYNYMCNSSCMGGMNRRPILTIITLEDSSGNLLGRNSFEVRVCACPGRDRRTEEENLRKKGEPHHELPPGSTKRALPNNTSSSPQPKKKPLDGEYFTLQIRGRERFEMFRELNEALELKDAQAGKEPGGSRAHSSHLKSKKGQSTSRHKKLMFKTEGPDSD

For the molecule `COc1ccc(-c2nn3ncccc3c2-c2ccnc(Nc3ccc(Cl)c(C(F)(F)F)c3)n2)cc1`, the liver cell % of control in assay [1] turned out to be 101%. In addition, in assay [1], the parasite % of control is 87.8% (inactive). Further, the percent of negative control (+Dex) in assay [2] is 98% (inactive). Moreover, the z-score was 0.34 in assay [2]; -1.15 (inactive) in assay [3]; -0.74 (inactive) in assay [4]; 1.48 (inactive) in assay [7] (setting [8]); -0.347 in assay [7] (setting [9]). Besides, in assay [5], the EGFP object count is 2.5. For the same molecule, the EGFP/DsRed ratio in assay [5] was 0.0806 (inactive). In addition, the fraction signal in assay [6] was -0.0025 (inactive).
In turn, `COc1c(C(N)=O)cc(-c2ccc(Cl)cc2)cc1-c1ccc(S(N)(=O)=O)cc1` registered a liver cell % of control in assay [1] of 100%. Besides, the parasite % of control in assay [1] was 180% (inactive). The percent of negative control (+Dex) in assay [2] is 90.5% (inactive). For the same molecule, the z-score was 0.135 in assay [2]; -0.43 (inactive) in assay [3]; 0.956 (inactive) in assay [4]; 0.239 (inactive) in assay [7] (setting [8]); 0.0436 in assay [7] (setting [9]). For the same molecule, in assay [5], the EGFP object count was determined as 4. Also, the EGFP/DsRed ratio in assay [5] was 0.128 (inactive). In addition, the fraction signal in assay [6] was -0.003 (inactive).
As to `c1cc(-c2cnn3nc(N4CCOCC4)ccc23)nc(NC2CC2)n1`, the liver cell % of control in assay [1] turned out to be 147%. Further, in assay [1], the parasite % of control was 177% (inactive). Further, the percent of negative control (+Dex) in assay [2] is 59.5% (inactive). The z-score was -2.65 in assay [2]; -0.225 (inactive) in assay [3]; -1.49 (inactive) in assay [4]; 0.731 (inactive) in assay [7] (setting [8]); -0.389 in assay [7] (setting [9]). In assay [5], the EGFP object count was 3.5. The EGFP/DsRed ratio in assay [5] is 0.0725 (inactive). In assay [6], the fraction signal is -0.008 (inactive).
For the molecule `O=C(O[C@H]1CN[C@H](C#Cc2cc3ncnc(Nc4ccc(Cc5ccccc5)cc4)c3s2)C1)N1CCOCC1`, the liver cell % of control in assay [1] came to 106%. In addition, the parasite % of control in assay [1] was 85.4% (inactive). The percent of negative control (+Dex) in assay [2] was 88% (inactive). Moreover, the z-score in assay [2] was -1.34; in assay [3], -0.335 (inactive); in assay [4], 0.302 (inactive); in assay [7] (setting [8]), -0.24 (inactive); in assay [7] (setting [9]) it was -0.218. In assay [5], the EGFP object count worked out at 5.5. Besides, in assay [5], the EGFP/DsRed ratio was 0.104 (inactive). Also, the fraction signal in assay [6] was -0.006 (inactive).
As for `COC(=O)Nc1nc2ccc(Oc3ccc(NC(=O)Nc4cc(C(F)(F)F)ccc4F)cc3)cc2s1`, the liver cell % of control in assay [1] came to 100%. The parasite % of control in assay [1] was 360% (inactive). Moreover, the percent of negative control (+Dex) in assay [2] is 120% (inactive). Also, the z-score in assay [2] is -1.24; in assay [3] it was -0.21 (inactive); in assay [4], -0.073 (inactive); in assay [7] (setting [8]), -0.628 (inactive); in assay [7] (setting [9]) it was -0.719. In addition, in assay [5], the EGFP object count turned out to be 18.5. For the same molecule, the EGFP/DsRed ratio in assay [5] is 0.414 (inactive). In addition, the fraction signal in assay [6] is 0 (inactive).
In the case of `Cc1ccc(C(=O)NC2CCCCC2)cc1-c1ccc(C(=O)NCC2CC2)cc1`, in assay [1], the liver cell % of control came out at 103%. In assay [1], the parasite % of control is 134% (inactive). In addition, the percent of negative control (+Dex) in assay [2] was 88.5% (inactive). For the same molecule, the z-score in assay [2] was 0.05; in assay [3], 1.71 (inactive); in assay [4], 0.167 (inactive); in assay [7] (setting [8]) it was -0.861 (inactive); in assay [7] (setting [9]), 0.203. Also, in assay [5], the EGFP object count was 5.5. In addition, the EGFP/DsRed ratio in assay [5] is 0.116 (inactive). Moreover, the fraction signal in assay [6] was -0.007 (inactive).
For `N#Cc1cccc(Nc2ncc(-c3ccccc3)o2)c1`, the liver cell % of control in assay [1] came out at 108%. The parasite % of control in assay [1] was 125% (inactive). Also, the percent of negative control (+Dex) in assay [2] is 241% (active). Moreover, the z-score in assay [2] was 19.8; in assay [3], -0.175 (inactive); in assay [4], 4.37 (inactive); in assay [7] (setting [8]), 1.35 (inactive); in assay [7] (setting [9]), 0.0963. The EGFP object count in assay [5] was determined as 6. For the same molecule, the EGFP/DsRed ratio in assay [5] was 0.11 (inactive). Further, the fraction signal in assay [6] was -0.004 (inactive).
In turn, `FC(F)(F)CNc1nccc(-c2cnn3ncccc23)n1` yielded a liver cell % of control in assay [1] of 95.3%. Moreover, the parasite % of control in assay [1] was 264% (inactive). Also, in assay [2], the percent of negative control (+Dex) is 33.5% (active). For the same molecule, the z-score in assay [2] was -6.74; in assay [3], -1.18 (inactive); in assay [4] it was -1.22 (inactive); in assay [7] (setting [8]), 0.365 (inactive); in assay [7] (setting [9]), -0.533. In addition, the EGFP object count in assay [5] came out at 2. In assay [5], the EGFP/DsRed ratio is 0.0558 (inactive). Further, the fraction signal in assay [6] was -0.0105 (inactive).
Take `OCc1ccc(-c2nc(-c3ccc4c(c3)OCO4)c(-c3ccccn3)[nH]2)cc1`: the liver cell % of control in assay [1] was 108%. In assay [1], the parasite % of control was 115% (inactive). In assay [2], the percent of negative control (+Dex) is 106% (inactive). Besides, the z-score is -0.455 in assay [2]; -0.12 (inactive) in assay [3]; 1.4 (inactive) in assay [4]; -0.819 (inactive) in assay [7] (setting [8]); -0.0179 in assay [7] (setting [9]). In assay [5], the EGFP object count amounted to 3.5. Moreover, in assay [5], the EGFP/DsRed ratio was 0.0782 (inactive). Moreover, the fraction signal in assay [6] was 0.0015 (inactive).
The molecule `CS(=O)(=O)CCNCc1nc(-c2ccc3ncnc(Nc4ccc(OCc5cccc(C(F)(F)F)c5)cc4)c3c2)cs1` yielded a liver cell % of control in assay [1] of 96.4%. Moreover, the parasite % of control in assay [1] was 93.1% (inactive). In assay [2], the percent of negative control (+Dex) was 91.5% (inactive). In addition, the z-score in assay [2] was -0.43; in assay [3], -0.1 (inactive); in assay [4], 0.202 (inactive); in assay [7] (setting [8]), 0.123 (inactive); in assay [7] (setting [9]) it was -0.291. Besides, the EGFP object count in assay [5] was determined as 4.5. Besides, in assay [5], the EGFP/DsRed ratio is 0.116 (inactive). In addition, in assay [6], the fraction signal is -0.002 (inactive).
For the molecule `Nc1nc(-c2ccc3c(c2)/C(=C\c2cc(Br)c(O)c(Br)c2)C(=O)N3)cs1`, in assay [1], the liver cell % of control was 70.8%. Further, the parasite % of control in assay [1] is 79.2% (inactive). Besides, in assay [2], the percent of negative control (+Dex) is 86.5% (inactive). Moreover, the z-score was -0.23 in assay [2]; 0.35 (inactive) in assay [3]; 2.85 (inactive) in assay [4]; -0.944 (inactive) in assay [7] (setting [8]); -0.14 in assay [7] (setting [9]). In addition, the EGFP object count in assay [5] came to 5.5. The EGFP/DsRed ratio in assay [5] is 0.264 (inactive). The fraction signal in assay [6] is -0.002 (inactive).
Take `Cc1cc(O)cc(C)c1/C=C/c1cncc(-c2nn[nH]n2)c1`: in assay [1], the liver cell % of control came to 110%. In addition, in assay [1], the parasite % of control was 109% (inactive). Besides, in assay [2], the percent of negative control (+Dex) is 106% (inactive). The z-score in assay [2] was -0.05; in assay [3], 0.305 (inactive); in assay [4] it was 3.53 (inactive); in assay [7] (setting [8]), -0.295 (inactive); in assay [7] (setting [9]), -0.403. The EGFP object count in assay [5] worked out at 4.5. Moreover, the EGFP/DsRed ratio in assay [5] is 0.0667 (inactive). Besides, in assay [6], the fraction signal is -0.004 (inactive).
For `CCCN1CCCC(c2ccc(Nc3nc(Nc4cc(F)ccc4C(N)=O)c4cc[nH]c4n3)c(OC)c2)C1` (centres undefined), the liver cell % of control in assay [1] is 71%. Besides, the parasite % of control in assay [1] was 101% (inactive). Further, the percent of negative control (+Dex) in assay [2] was 73.5% (inactive). For the same molecule, the z-score in assay [2] is -2.44; in assay [3], 1.62 (inactive); in assay [4], -0.56 (inactive); in assay [7] (setting [8]), -0.991; in assay [7] (setting [9]), 4.23. In addition, the EGFP object count in assay [5] turned out to be 50.5. In assay [5], the EGFP/DsRed ratio is 0.576 (inactive). In addition, the fraction signal in assay [6] is -0.003 (inactive).
`COc1cccc(-n2ncc3c(N/N=C/c4ccc(C)cc4)ncnc32)c1` had a liver cell % of control in assay [1] of 114%. For the same molecule, the parasite % of control in assay [1] was 130% (inactive). The percent of negative control (+Dex) in assay [2] is 105% (inactive). In addition, the z-score is 0.92 in assay [2]; -0.225 (inactive) in assay [3]; -0.468 (inactive) in assay [4]; -0.521 (inactive) in assay [7] (setting [8]); 0.152 in assay [7] (setting [9]). The EGFP object count in assay [5] was 9.5. Moreover, the EGFP/DsRed ratio in assay [5] was 0.811 (inactive). Moreover, the fraction signal in assay [6] is 0.0005 (inactive).
